PAFAH1B2 FP inh: inhibitors of human PAFAH1B2 | P68402 | recombinant PAFAH1B2, FP-rhodamine activity probe, fluorescence polarization | hit rate 1.2% among 340,000 | inhibition, % at 3.39 µM;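 active means inhibition above the mean of all tested compounds plus 3 SD, cut at about 24% in these data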
Target sequence (P68402 whole entry, looked up): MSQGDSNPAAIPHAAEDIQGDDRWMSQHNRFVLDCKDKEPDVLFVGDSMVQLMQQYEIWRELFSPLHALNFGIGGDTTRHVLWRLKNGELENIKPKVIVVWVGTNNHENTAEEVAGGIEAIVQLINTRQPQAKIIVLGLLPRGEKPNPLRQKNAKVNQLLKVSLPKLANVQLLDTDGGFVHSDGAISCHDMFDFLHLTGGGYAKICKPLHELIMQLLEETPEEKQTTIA
rCAG binder: r(CAG) repeat RNA binding | TO-PRO-1 dye displacement fluorescence | inhibition, % at 3 µM | hit rate 1.3% among 370,000 | AID 651821;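 active means inhibition above the plate cutoff, the mean of all test compounds on that plate plus 3 SD, cut at about 35% in these data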;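 further: higher means more dye released from RNA so lower well fluorescence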
PAFAH2 inh: inhibitors of human PAFAH2. Q99487. recombinant PAFAH2, FP-rhodamine activity probe, fluorescence polarization. inhibition, % at 3.39 µM. hit rate 0.99% among 340,000. AID 492956;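 active means inhibition above the mean over all tested compounds plus 3 SD, cut at about 30% in these data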;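 further: inhibitors block probe labeling of enzyme so polarization drops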
PAFAH1B3 inh: inhibitors of human PAFAH1B3; recombinant PAFAH1B3, FP-rhodamine probe, fluorescence polarization; hit rate 0.28% among 340,000; Q15102; AID 492972; inhibition, % at 3.39 µM;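 active means inhibition above the screen-wide average of all tested compounds plus 3 SD, cut at about 25% in these data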
Target sequence (Q15102 whole entry, looked up): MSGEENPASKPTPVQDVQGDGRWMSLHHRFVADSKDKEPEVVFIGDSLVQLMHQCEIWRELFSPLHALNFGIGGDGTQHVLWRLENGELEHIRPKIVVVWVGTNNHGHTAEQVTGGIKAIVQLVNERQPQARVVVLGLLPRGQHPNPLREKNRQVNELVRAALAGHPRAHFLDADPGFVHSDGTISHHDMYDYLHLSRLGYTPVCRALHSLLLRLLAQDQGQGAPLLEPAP
ZTA counter: ZTA (EBV) inhibition in EBNA-1 counter-screen; hit rate 0.15% among 320,000; P03206; ZTA-DNA binding, fluorescence polarization; inhibition, % at 11 µM; AID 2234; in the data active means inhibition above about 33%
Target sequence (P03206 whole entry, looked up): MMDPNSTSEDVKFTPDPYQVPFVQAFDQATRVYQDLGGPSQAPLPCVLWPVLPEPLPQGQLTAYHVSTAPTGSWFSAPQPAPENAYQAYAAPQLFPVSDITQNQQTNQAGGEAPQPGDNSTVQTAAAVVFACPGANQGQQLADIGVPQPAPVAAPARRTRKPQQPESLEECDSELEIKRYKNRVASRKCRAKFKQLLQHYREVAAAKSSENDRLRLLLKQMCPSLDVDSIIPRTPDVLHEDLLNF
EBNA-1 inh: blocks EBNA-1 binding to DNA; AID 1950; inhibition, % at 14.8 µM; EBNA-1 DNA binding, fluorescence polarization; hit rate 0.34% among 300,000; in the data active means inhibition above about 28%
Each line names hits and unclear results; the compound was inactive in the other large screens. The list is not random: actives were taken first. Their share in the collection is about 2.9%.

O=C1NN(c2ccc(F)c(Cl)c2)C(=O)/C1=C\c1cccc(OC(=O)c2cccs2)c1	PAFAH1B2 FP inh 42, rCAG binder 90, PAFAH2 inh 34
CC(C)NCC#CCOc1ccc(Cl)cc1	PAFAH1B2 FP inh 30
COc1ccc(CCNC(=O)C(=O)NCCC2CCCCN2S(=O)(=O)c2ccccc2)cc1 (stereo unspecified)	none
COc1cccc(C(=O)Nc2ccc3c(c2)OC[C@H](C)N(C(=O)C2CCCC2)C[C@@H](C)[C@@H](OC)CN(C)C3=O)c1	none (no result: PAFAH1B2 FP inh, PAFAH2 inh, PAFAH1B3 inh, ZTA counter, EBNA-1 inh)
C/C(=N\Nc1ccc(Cl)cc1)c1c(O)cc(C)oc1=O	none (no result: PAFAH1B2 FP inh, PAFAH2 inh, PAFAH1B3 inh)
O=S(=O)(c1ccc(Cl)cc1)N1CCN2CCCC2C1 (stereo unspecified)	PAFAH1B2 FP inh 27
Cc1ccc(S(=O)(=O)N2CCOCC2)cc1C(=O)NCCc1ccc(Cl)cc1	PAFAH1B2 FP inh 30 (no result: ZTA counter, EBNA-1 inh)
CSc1nsc(SCC(=O)Nc2nc3ccc(C)cc3s2)n1	EBNA-1 inh 32
Nc1ccc(-c2cc(-c3ccc(N)cc3)nc(-c3ccccc3)n2)cc1	none
CC(=O)C1=C(C)NC(=S)NC1c1cc([N+](=O)[O-])ccc1O (stereo unspecified)	none
N#C/C(=C(/O)CCl)c1nc2c(s1)CCc1ccccc1-2	PAFAH2 inh 30
Oc1ccc(CNc2ccccc2)c2cccnc12	PAFAH1B3 inh 26 (no result: rCAG binder)
COC(=O)c1ccc2nc(NC(=O)CSCC(=O)OCC(=O)c3ccccc3)sc2c1	none
COc1ccc(N2CCN(C(=O)CCNC(=O)c3ccc(C(C)(C)C)cc3)CC2)cc1	PAFAH1B2 FP inh 64.3
COc1ccc([C@@H]2CC=C(C(=O)O)[C@H](c3cccc(Cl)c3)N2S(=O)(=O)c2ccccc2C)cc1	PAFAH1B2 FP inh 26, rCAG binder 74
Cc1noc(NS(=O)(=O)c2ccc(NC(=O)c3ccc(F)cc3)cc2)c1C	none (no result: ZTA counter, EBNA-1 inh)
O=C1[C@H](Cc2ccccc2)NCC=CC[C@H](c2ccc(Cl)cc2)N1Cc1ccccc1	PAFAH1B2 FP inh 27 (no result: ZTA counter, EBNA-1 inh)
CCCN1C(=O)c2[nH]nc(-c3ccccc3)c2C1c1ccc(F)cc1 (stereo unspecified)	none (no result: PAFAH1B2 FP inh, PAFAH2 inh, PAFAH1B3 inh, ZTA counter, EBNA-1 inh)
COc1ccc(-c2cc(-c3nnc(SCc4cccc5ccccc45)n3N)[nH]n2)cc1	none (no result: PAFAH1B2 FP inh, PAFAH2 inh, PAFAH1B3 inh, ZTA counter, EBNA-1 inh)
CC1CCCCN1CCn1c(=S)[nH]c2cc3c(cc2c1=O)OCO3 (stereo unspecified)	none
Cc1ccc(S(=O)(=O)N2[C@@H](c3cccc(Cl)c3)C(C(=O)OC(C)(C)C)=CC[C@H]2c2cccc(Cl)c2)cc1	none (no result: PAFAH1B2 FP inh, PAFAH2 inh, PAFAH1B3 inh, ZTA counter, EBNA-1 inh)
COc1cc(CN2CCNC(=O)C2CC(=O)N(C)Cc2ncc[nH]2)cc(OC)c1 (stereo unspecified)	none
Cc1ccc(SCCNC(=O)c2ccc(C)c(S(=O)(=O)Nc3ccccc3C)c2)cc1	PAFAH1B2 FP inh 39.7
Cc1ccc(SCCNC(=O)c2ccc([N+](=O)[O-])c(C)c2)cc1	PAFAH1B2 FP inh 28.1
Cc1c(NC(=O)C(C)OC(=O)C23CC4CC(CC(Br)(C4)C2)C3)c(=O)n(-c2ccccc2)n1C (stereo unspecified)	PAFAH1B2 FP inh 48
CC(C)CNC(=O)C1Nc2ccccc2C2C=CCC12 (stereo unspecified)	none
O=C(O)C1Nc2c(O)cccc2C2C=CCC12 (stereo unspecified)	PAFAH1B2 FP inh 36, rCAG binder 82, PAFAH2 inh 50, PAFAH1B3 inh 40, EBNA-1 inh 42
O=S(=O)(Nc1ccc(-c2nnc(SCc3ccc(Cl)cc3)o2)cc1)c1ccccc1	PAFAH1B2 FP inh 28
O=C(O)C1Nc2c(Cl)cc(Cl)c(Cl)c2C2C=CCC12 (stereo unspecified)	PAFAH2 inh 55
COCCNc1c2c(c(C#N)c3nc4ccccc4n13)CCCC2	none
COc1ccc(/C=N/n2c(-c3cc(C)[nH]n3)n[nH]c2=S)cc1OC	none (no result: PAFAH1B2 FP inh, PAFAH2 inh, PAFAH1B3 inh)
O=C1c2ccccc2C(=O)c2c([N+](=O)[O-])ccc(O)c21	PAFAH1B2 FP inh 43, PAFAH2 inh 40, PAFAH1B3 inh 64
O=C(NCCCO)Nc1ccc2nc(-c3ccco3)c(-c3ccco3)nc2c1	ZTA counter 58.0 (no result: PAFAH1B2 FP inh, rCAG binder, PAFAH2 inh, PAFAH1B3 inh)
Clc1ccccc1-c1nc2nc3ccccc3nc2n1-c1ccc2c(c1)OCO2	none
CCOC(=O)[C@]12CCC=C1N(Cc1ccc(Cl)cc1Cl)C(=O)[C@H](CC(=O)NCc1cccc3ccccc13)C2	none (no result: PAFAH1B2 FP inh, PAFAH2 inh, PAFAH1B3 inh, ZTA counter, EBNA-1 inh)
CCCCC(CC)c1nnc(NC(=O)c2cccs2)s1 (stereo unspecified)	PAFAH1B2 FP inh 27 (no result: ZTA counter, EBNA-1 inh)
CCCCN1C(=O)N2Cc3cc(OC)ccc3C2CS1(=O)=O (stereo unspecified)	none (no result: PAFAH1B2 FP inh, PAFAH2 inh, PAFAH1B3 inh, ZTA counter, EBNA-1 inh)
c1ccc2c(c1)[nH]c1ccccc12	PAFAH1B2 FP inh 24.9
Cn1c(NCCN2CCOCC2)nc2c1c(=O)n(Cc1cccc(Cl)c1)c(=O)n2C	PAFAH1B2 FP inh 28
COc1ccc(Cc2nn3c(-c4ccccc4OC)nnc3s2)cc1	none
O=C(CCN1CCN(S(=O)(=O)c2ccc(Cl)cc2)CC1)Nc1ccc(F)cc1	PAFAH1B2 FP inh 25
O=c1[nH]c(SCc2ccc(Cl)cc2)nc2c1CCC2	PAFAH1B2 FP inh 52
Cc1ccc(S(=O)(=O)Nc2c(C)nc3nc(C)[nH]n3c2=O)cc1	none
Cc1cc(NC(=O)C2(c3ccccc3)CCCC2)no1	PAFAH1B2 FP inh 24.7
CC(=O)c1ccc(NS(=O)(=O)c2ccc(C)cc2)cc1	none
CCCCCCCCN1C(=O)[C@@H](CC(=O)N2CCCCC2)C[C@@]2(C(=O)OC)C1=C[C@H](COCc1ccccc1)O[C@@H]2C	none (no result: PAFAH1B2 FP inh, PAFAH2 inh, PAFAH1B3 inh, ZTA counter, EBNA-1 inh)
O=C1NC(=Nc2ccc(O)cc2)S/C1=C/c1ccco1	none
CN(CCc1ccccc1)C(=O)c1cc2ccccn2n1	none (no result: PAFAH1B2 FP inh, PAFAH2 inh, PAFAH1B3 inh, ZTA counter, EBNA-1 inh)
COc1ccc(Cl)cc1NC(=O)CN(C)C(=O)CCSc1ccc(C)cc1	PAFAH1B2 FP inh 26 (no result: EBNA-1 inh)
COc1ccc(C)cc1NC(=O)CN1CCN(S(=O)(=O)c2ccc(Cl)cc2)CC1	PAFAH1B2 FP inh 28
Cc1cccc(C(=O)NNC(=O)C23CC4CC(CC(C4)C2)C3)c1O	PAFAH1B2 FP inh 37.2, PAFAH2 inh 31.1
C#CCNC(=O)C[C@H]1C[C@@]2(C(=O)OC)C(=C[C@H](C3CCCC3)O[C@@H]2C)N(Cc2cccc3ccccc23)C1=O	none (no result: PAFAH1B2 FP inh, PAFAH2 inh, PAFAH1B3 inh, ZTA counter, EBNA-1 inh)
Cc1ccc(CCNS(=O)(=O)c2ccc(C)cc2)cc1	PAFAH1B2 FP inh 26
CCOC(=O)C1(Cc2ccccc2)CCN(Cc2ccnc3ccccc23)CC1	none (no result: PAFAH1B2 FP inh, PAFAH2 inh, PAFAH1B3 inh, ZTA counter, EBNA-1 inh)
Cc1ccc(CCNS(=O)(=O)c2ccc3c(c2)NC(=O)C(C)C(=O)N3)cc1 (stereo unspecified)	PAFAH1B2 FP inh 27
CNC(=S)N(Cc1ccc(OC)cc1)C1CC(=O)N(c2ccc(Cl)cc2)C1=O (stereo unspecified)	PAFAH1B2 FP inh 33
Nc1c(C(=O)O)ccc2c1C(=O)c1ccccc1C2=O	none
COc1ccc(/C=C\C(=O)CC(O)(c2ccccc2)C(F)(F)F)cc1 (stereo unspecified)	PAFAH1B2 FP inh 30
CCCCCN(C(=O)CSc1n[nH]c(-c2ccc(C)cc2)n1)c1c(N)n(CCCC)c(=O)[nH]c1=O	PAFAH1B2 FP inh 29
COc1ccccc1-c1nnc2sc(COc3ccc(Cl)cc3)nn12	PAFAH1B2 FP inh 26
Cc1ccc(S(=O)(=O)Nc2nc(C)c(C(=O)NNS(=O)(=O)c3ccccc3)s2)cc1	PAFAH1B2 FP inh 28.7
